The entries come from a sample that favours the strongest signals as a whole.
Key:
Assay in all cases: glycan array binding signal (z-score within array); higher = stronger binding
Conditions in all cases: glycan notation: IUPAC condensed, linker removed; mutation: E227A
[1] = biological target: Fuc(a1-2)Gal(b1-3)GalNAc(a1-3)[Fuc(a1-2)]Gal(b1-4)Glc
Outline: (§1)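 Negative Z-scores can be read as non-binding. The Z-score is calculated within each array and then averaged across arrays of one protein sequence at different concentrations or buffers and across linkers. Arrays, 3228 in all, were curated from the Consortium for Functional Glycomics database and kept only where the protein sequence was available.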

[2] = biological target: Fuc(a1-2)Gal(b1-3)GlcNAc(b1-3)[Gal(b1-4)GlcNAc(b1-6)]Gal(b1-4)Glc
Outline: as §1

[3] = biological target: Fuc(a1-2)Gal(b1-3)[Fuc(a1-4)]GlcNAc(b1-2)Man(a1-3)[Fuc(a1-2)Gal(b1-3)[Fuc(a1-4)]GlcNAc(b1-2)Man(a1-3)]Man(b1-4)GlcNAc(b1-4)GlcNAc
Outline: as §1

[4] = biological target: Fuc(a1-2)Gal(b1-4)Fuc(a1-3)]GlcNAc(b1-2)Man(a1-3)[Fuc(a1-2)Gal(b1-4)[Fuc(a1-3)]GlcNAc(b1-2)Man(a1-6)]Man(b1-4)GlcNAc(b1-4)GlcNAc
Outline: as §1

[5] = biological target: Fuc(a1-2)[Gal(a1-3)]Gal(b1-3)GlcNAc(b1-3)GalNAc
Outline: as §1

[6] = biological target: Fuc(a1-2)[Gal(a1-3)]Gal(b1-4)[Fuc(a1-3)]GlcNAc(b1-3)GalNAc
Outline: as §1

[7] = biological target: Fuc(a1-2)[Gal(a1-4)]Gal(b1-4)GlcNAc
Outline: as §1

[8] = biological target: Fuc(a1-2)[GalNAc(a1-3)]Gal(b1-3)GlcNAc(b1-3)GalNAc
Outline: as §1

[9] = biological target: Fuc(a1-2)[GalNAc(a1-3)]Gal(b1-4)[Fuc(a1-3)]GlcNAc
Outline: as §1

[10] = biological target: Fuc(a1-2)[GalNAc(b1-3)]Gal
Outline: as §1

[11] = biological target: Fuc(a1-3)[Gal(b1-4)]GlcNAc6S
Outline: as §1

[12] = biological target: Fuc(a1-3)[Gal3S(b1-4)]Glc
Outline: as §1

Gal(b1-2)Gal = biological target: Gal(b1-2)Gal
Outline: as §1

Gal(b1-3)Gal(b1-4)GlcNAc = biological target: Gal(b1-3)Gal(b1-4)GlcNAc
Outline: as §1

Gal(b1-3)GalNAc = biological target: Gal(b1-3)GalNAc
Outline: as §1

[13] = biological target: Gal(b1-3)GalNAc(b1-4)Gal(b1-4)Glc
Outline: as §1

[14] = biological target: Gal(b1-3)GlcNAc(a1-6)Gal(b1-4)GlcNAc
Outline: as §1

[15] = biological target: Gal(b1-3)GlcNAc(b1-6)Gal(b1-4)GlcNAc
Outline: as §1

Gal(b1-3)GlcNAc6S = biological target: Gal(b1-3)GlcNAc6S
Outline: as §1

Gal(b1-4)Glc = biological target: Gal(b1-4)Glc
Outline: as §1

[16] = biological target: Gal(b1-4)GlcNAc(b1-3)Gal(b1-4)GlcNAc(b1-3)Gal(b1-4)GlcNAc(b1-2)Man(a1-3)[Gal(b1-4)GlcNAc(b1-3)Gal(b1-4)GlcNAc(b1-3)Gal(b1-4)GlcNAc(b1-2)Man(a1-6)]Man(b1-4)GlcNAc(b1-4)GlcNAc
Outline: as §1

[17] = biological target: Gal(b1-4)GlcNAc(b1-3)Gal(b1-4)GlcNAc(b1-3)Gal(b1-4)GlcNAc(b1-2)[Gal(b1-4)GlcNAc(b1-3)Gal(b1-4)GlcNAc(b1-3)Gal(b1-4)GlcNAc(b1-6)]Man(a1-6)[Gal(b1-4)GlcNAc(b1-3)Gal(b1-4)GlcNAc(b1-3)Gal(b1-4)GlcNAc(b1-2)Man(a1-3)]Man(b1-4)GlcNAc(b1-4)[Fuc(a1-6)]GlcNAc
Outline: as §1

[18] = biological target: Gal(b1-4)GlcNAc(b1-6)[Gal(b1-3)]GalNAc
Outline: as §1

Gal3S(b1-4)Glc = biological target: Gal3S(b1-4)Glc
Outline: as §1

Gal6S(b1-3)GlcNAc6S = biological target: Gal6S(b1-3)GlcNAc6S
Outline: as §1

Gal6S(b1-4)Glc = biological target: Gal6S(b1-4)Glc
Outline: as §1

Gal6S(b1-4)Glc6S = biological target: Gal6S(b1-4)Glc6S
Outline: as §1

Gal6S(b1-4)GlcNAc = biological target: Gal6S(b1-4)GlcNAc
Outline: as §1

Gal6S(b1-4)GlcNAc6S = biological target: Gal6S(b1-4)GlcNAc6S
Outline: as §1

GalNAc(b1-4)GlcNAc6S = biological target: GalNAc(b1-4)GlcNAc6S
Outline: as §1

GalNAc4S6S(b1-4)GlcNAc = biological target: GalNAc4S6S(b1-4)GlcNAc
Outline: as §1

Glc(a1-6)Glc(a1-6)Glc = biological target: Glc(a1-6)Glc(a1-6)Glc
Outline: as §1

[19] = biological target: GlcNAc(a1-4)Gal(b1-4)GlcNAc
Outline: as §1

[20] = biological target: GlcNAc(a1-4)Gal(b1-4)GlcNAc(b1-3)Gal(b1-4)Glc
Outline: as §1

[21] = biological target: GlcNAc(b1-2)Man(a1-3)[GlcNAc(b1-2)Man(a1-6)]Man(b1-4)GlcNAc(b1-4)GlcNAc
Outline: as §1

GlcNAc(b1-3)Fuc = biological target: GlcNAc(b1-3)Fuc
Outline: as §1

[22] = biological target: GlcNAc(b1-3)Gal(b1-3)GalNAc
Outline: as §1

[23] = biological target: GlcNAc(b1-3)Gal(b1-4)GlcNAc(b1-3)Gal(b1-4)GlcNAc(b1-2)[GlcNAc(b1-3)Gal(b1-4)GlcNAc(b1-3)Gal(b1-4)GlcNAc(b1-6)]Man(a1-6)[GlcNAc(b1-3)Gal(b1-4)GlcNAc(b1-3)Gal(b1-4)GlcNAc(b1-2)Man(a1-3)]Man(b1-4)GlcNAc(b1-4)[Fuc(a1-6)]GlcNAc
Outline: as §1

[24] = biological target: GlcNAc(b1-3)Gal(b1-4)GlcNAc(b1-6)[GlcNAc(b1-3)Gal(b1-3)]GalNAc
Outline: as §1

GlcNAc(b1-3)GalNAc = biological target: GlcNAc(b1-3)GalNAc
Outline: as §1

[25] = biological target: Man(a1-2)Man(a1-3)[Man(a1-2)Man(a1-6)]Man
Outline: as §1

[26] = biological target: Man(a1-2)Man(a1-3)[Man(a1-6)]Man(a1-6)[Man(a1-2)Man(a1-3)]Man(b1-4)GlcNAc(b1-4)GlcNAc
Outline: as §1

[27] = biological target: Man(a1-3)[Man(a1-6)]Man(a1-6)[Man(a1-3)]Man
Outline: as §1

[28] = biological target: Neu5Ac(a2-3)Gal(b1-3)[Fuc(a1-4)]GlcNAc
Outline: as §1

[29] = biological target: Neu5Ac(a2-3)Gal(b1-3)]Neu5Ac(a2-3)Gal(b1-4)]GlcNAc
Outline: as §1

[30] = biological target: Neu5Ac(a2-3)Gal(b1-4)GlcNAc(b1-3)Gal(b1-4)GlcNAc(b1-3)Gal(b1-4)GlcNAc
Outline: as §1

[31] = biological target: Neu5Ac(a2-3)Gal(b1-4)[Fuc(a1-3)]GlcNAc(b1-3)GalNAc
Outline: as §1

[32] = biological target: Neu5Ac(a2-3)Gal(b1-4)[Fuc(a1-3)]GlcNAc(b1-6)[Neu5Ac(a2-3)Gal(b1-3)]GalNAc
Outline: as §1

[33] = biological target: Neu5Ac(a2-6)Gal(b1-4)GlcNAc(b1-2)Man(a1-3)Man(b1-4)GlcNAc(b1-4)GlcNAc
Outline: as §1

[34] = biological target: Neu5Ac(a2-6)Gal(b1-4)GlcNAc(b1-2)Man(a1-6)[Man(a1-3)]Man(b1-4)GlcNAc(b1-4)GlcNAc
Outline: as §1

[35] = biological target: Neu5Ac(a2-6)Gal(b1-4)GlcNAc(b1-3)Gal(b1-4)GlcNAc(b1-6)[Gal(b1-3)]GalNAc
Outline: as §1

[36] = biological target: Neu5Ac(a2-8)Neu5Ac(a2-8)Neu5Ac(a2-3)[Gal(b1-3)GalNAc(b1-4)]Gal(b1-4)Glc
Outline: as §1

B1: Epa1-NP-mutant-E227A (Candida glabrata), Q6VBJ0 (protein)
chain: MILNPALFLNKCVCIYTTLILLLLTNGGYATSSNDISLASKDPTTFPLGCSPDITTPKKGLSMELYSYDFRKKGSYPCWDAAYLDPNYPRTGYKSHRLLAKVDGVTGNINFYYHATKGCTPQLGHLPASYNYPKPLTMTNFTMLLYGYFRPKVTGFHTFTISADDLLFVNFGAGNAFDCCRRDSSADHFGNYQAYAIWGSKTAKDELTVHLDAGVYYPIRLFYNNRAYDGALSFTFKTESNENTVSDFSEYFFSLDDTEEGCPGLISYDSSCASVKTSKIIGIDYHTETPNENLVPITKTIYHLGIPCTGTTTTPLCGSGFYDPLANKCVTINTSSTSSVTKTTSHTTSKEVSFHSSISSQKTLIPKSIPSPYGPIKSQSIPTEMETSSEISSSEYAFSDVISTPSHSPYTKKHSSLNSSSYTSTVIHSLTSYSISQGIFSTSLSEQNITSKSSTDKFSTATSMSNNITQSSIIISQFSTNNENYTTTSMHTSSDKISTETLNNSISTTTSILFSNSSTILKNNTTIISSDKDTHYHPVNPTIVCSTNKTEIICASITQPSISNSNNHWSSSVLKFNSTTVRSTLPSSAGSNETSINVPFSSSTESNTSTSSTSTSNSKMVRSTLPSSAGSNETSISVPFSSSTESNTSTSSTSTSNSKMVRSTLPSSAGSNETSINVPFSSSTESNTSTSSTSTSNSKTVRSTPFSSAGIIMTSLSQRNNKSASSYASSNSKCYNTADSCRKVHSTPSYLLTSSYTSEGVDYDCSLVSTKLKINDTNCVNNKHTTKSCLKTSVTTTIPTLEIKTARKSSSNTIGLHSYPTSSPNKSISSAPIIGYISSFKTIKTASPSYQTSDLTTITTITSLNNPGSTAVENTHESNDKSRKTSSNDISSKHSVIKETKDAVESSNKSHQTNTLKCSSIIIASSSHNSYESLGGTTLTLTLSKVYSPQNNDTLPFLEISEVNPSRTVLPESSKMMQYLTSTEERNKTARNTIATNIVSISTFHFEGEGNAIRMGYTQLLLMLIGIIVMNIGT
glycan array binding signal (z-score) [1]: -0.214 | glycan array binding signal (z-score) [2]: -0.138 | glycan array binding signal (z-score) [3]: -0.162 | glycan array binding signal (z-score) [4]: -0.184 | glycan array binding signal (z-score) [5]: -0.204 | glycan array binding signal (z-score) [6]: -0.168 | glycan array binding signal (z-score) [7]: -0.221 | glycan array binding signal (z-score) [8]: -0.197 | glycan array binding signal (z-score) [9]: -0.13 | glycan array binding signal (z-score) [10]: -0.161 | glycan array binding signal (z-score) [11]: -0.143 | glycan array binding signal (z-score) [12]: -0.172 | glycan array binding signal (z-score) (Gal(b1-2)Gal): -0.041 | glycan array binding signal (z-score) (Gal(b1-3)Gal(b1-4)GlcNAc): 2.03 | glycan array binding signal (z-score) (Gal(b1-3)GalNAc): 1.28 | glycan array binding signal (z-score) [13]: 3.42 | glycan array binding signal (z-score) [14]: -0.057 | glycan array binding signal (z-score) [15]: 7.88 | glycan array binding signal (z-score) (Gal(b1-3)GlcNAc6S): 1.37 | glycan array binding signal (z-score) (Gal(b1-4)Glc): -0.13 | glycan array binding signal (z-score) [16]: 0.626 | glycan array binding signal (z-score) [17]: 1.15 | glycan array binding signal (z-score) [18]: 1.27 | glycan array binding signal (z-score) (Gal3S(b1-4)Glc): -0.193 | glycan array binding signal (z-score) (Gal6S(b1-3)GlcNAc6S): 1.88 | glycan array binding signal (z-score) (Gal6S(b1-4)Glc): 4.56 | glycan array binding signal (z-score) (Gal6S(b1-4)Glc6S): 6.39 | glycan array binding signal (z-score) (Gal6S(b1-4)GlcNAc): 5.93 | glycan array binding signal (z-score) (Gal6S(b1-4)GlcNAc6S): 15.2 | glycan array binding signal (z-score) (GalNAc(b1-4)GlcNAc6S): -0.184 | glycan array binding signal (z-score) (GalNAc4S6S(b1-4)GlcNAc): -0.197 | glycan array binding signal (z-score) (Glc(a1-6)Glc(a1-6)Glc): -0.201 | glycan array binding signal (z-score) [19]: -0.198 | glycan array binding signal (z-score) [20]: -0.194 | glycan array binding signal (z-score) [21]: -0.191 | glycan array binding signal (z-score) (GlcNAc(b1-3)Fuc): -0.185 | glycan array binding signal (z-score) [22]: -0.176 | glycan array binding signal (z-score) [23]: -0.163 | glycan array binding signal (z-score) [24]: -0.207 | glycan array binding signal (z-score) (GlcNAc(b1-3)GalNAc): -0.214 | glycan array binding signal (z-score) [25]: -0.166 | glycan array binding signal (z-score) [26]: -0.198 | glycan array binding signal (z-score) [27]: -0.196 | glycan array binding signal (z-score) [28]: -0.197 | glycan array binding signal (z-score) [29]: -0.213 | glycan array binding signal (z-score) [30]: -0.202 | glycan array binding signal (z-score) [31]: -0.12 | glycan array binding signal (z-score) [32]: -0.16 | glycan array binding signal (z-score) [33]: -0.2 | glycan array binding signal (z-score) [34]: -0.2 | glycan array binding signal (z-score) [35]: 0.553 | glycan array binding signal (z-score) [36]: -0.194
